The record followed here is PMC5540273 (PLoS ONE, 2017).

Test systems include MAPKAPK5; MARK1; MARK2; MARK3; MARK4; MAST1; MELK; MERTK; MET; MKK7; MKNK1; MKNK2.
Common to all, as to settings: concentration: 1 μM,replicates: in singlicate; n = 1
The test system of another assay is T1, MEK1.
T1 construct: gene MAP2K1

The next assay concerns T2, MEK2.
T2 construct: gene MAP2K2

A further assay relates to T3, MEK3.
T3 construct: gene MAP2K3

Another assay relates to T4, MEK4.
T4 construct: gene MAP2K4

A further assay concerns T5, MEK5.
T5 construct: gene MAP2K5

In another assay the test system is T6, MEK6.
T6 construct: gene MAP2K6

Another assay relates to T7, MINK.
T7 construct: gene MINK1

The next assay deals with T8, MLCK.
T8 construct: gene MYLK3
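Further: KINOMEscan kinase panel screen.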

For `O=C(Nc1cccc(Oc2ccc3nccn3n2)c1)Nc1cccc(C(F)(F)F)c1`, the “%Inh” value in the assay with MAPKAPK5 was determined as 0%; with MARK1 it was 14%; with MARK2, 12%; with MARK3 it was 0%; with MARK4, 24%; in the assay on MAST1, 0%. In addition, the “%Inh” value in the assay with MEK1 is listed as 0%; in the assay with MEK2, 7%; in the assay with MEK3 it was 29%; with MEK4, 0%; in the assay on MEK5, 97%; with MEK6 it was 0%. Further, the “%Inh” value was 10% in the assay with MELK; 24% in the assay with MERTK; 0% in the assay on MET; 27% in the assay with MINK; 0% in the assay with MKK7; 8% in the assay on MKNK1. The “%Inh” value with MKNK2 and in the assay with MLCK was 0% in each case.

As to `CN(c1cccc(CNc2nc(Nc3ccc4c(c3)CC(=O)N4)ncc2C(F)(F)F)c1)S(C)(=O)=O`, the “%Inh” value came to 0% in the assay with MAPKAPK5; 47% in the assay with MARK1; 39% in the assay with MARK2; 66% with MARK3; 56% with MARK4; 0% in the assay with MAST1. Besides, the “%Inh” value turned out to be 0% with MEK1; 43% in the assay on MEK2; 62% with MEK3; 35% with MEK4; 0% with MEK5; 0% in the assay on MEK6. Further, the “%Inh” value was 84% in the assay with MELK; 80% in the assay with MERTK; 93.9% in the assay with MET; 76% with MINK; 0% in the assay with MKK7; 0% in the assay with MKNK1. The figures for the “%Inh” value in the assay with MKNK2 and with MLCK were 28% and 1%, respectively.

Regarding `COc1cccc(OC)c1C(=O)Nc1cccc(-c2nn3ccccc3c2-c2ccnc(Nc3cccc(F)c3)n2)c1` [GSK361065], the “%Inh” value was 8% with MAPKAPK5; 17% in the assay with MARK1; 8% with MARK2; 7% in the assay with MARK3; 14% with MARK4; 9% in the assay on MAST1. The “%Inh” value in the assay on MEK1 worked out at 28%; with MEK2 it was 41%; in the assay on MEK3, 30%; in the assay with MEK4, 0%; with MEK5 it was 93.2%; in the assay on MEK6, 3%. The “%Inh” value in the assay on MELK is 0%; in the assay on MERTK, 50%; with MET, 34%; in the assay with MINK, 0%; with MKK7 it was 0%; in the assay with MKNK1 it was 0%. Moreover, the “%Inh” value in the assay with MKNK2 was 0%; in the assay with MLCK, 2%.

`COc1cc2ncn(-c3cc(OCC4CCCCC4)c(C(N)=O)s3)c2cc1OC` [GSK204559]: the “%Inh” value with MAPKAPK5 is recorded as 0%; in the assay on MARK1, 14%; in the assay on MARK2, 1%; with MARK3, 0%; in the assay on MARK4 it was 26%; in the assay with MAST1, 0%. In addition, the “%Inh” value in the assay with MEK1 is 0%; with MEK2 it was 0%; in the assay with MEK3, 9%; with MEK4, 13%; in the assay on MEK5, 99.6%; with MEK6, 0%. For the same compound, the “%Inh” value in the assay on MELK was 13%; in the assay on MERTK it was 33%; in the assay with MET, 17%; in the assay with MINK, 31%; with MKK7, 0%; in the assay with MKNK1, 33%. Moreover, the entries for the “%Inh” value in the assay with MKNK2 and in the assay on MLCK were 10% and 3%, respectively.

`Cc1cccc2c(-c3ccncc3)c(-c3ccc(F)cc3)nn12.Cl` [GW461487]: the “%Inh” value in the assay with MAPKAPK5, in the assay with MARK1, in the assay on MARK2, with MARK3, in the assay with MARK4 and in the assay on MAST1 was 0% each time. Also, the “%Inh” value with MEK1 was 39%; in the assay with MEK2, 0%; with MEK3, 0%; in the assay on MEK4, 52%; in the assay with MEK5 it was 6%; in the assay on MEK6, 0%. Further, the “%Inh” value with MELK came to 0%; with MERTK it was 5%; in the assay with MET, 0%; in the assay on MINK it was 30%; in the assay on MKK7 it was 0%; in the assay with MKNK1 it was 1%. The “%Inh” value in the assay on MKNK2 and in the assay with MLCK was 0% throughout.

As for `CNC(=O)c1ccccc1Nc1nc(Nc2cccc(CS(C)(=O)=O)c2)ncc1C.O=CO` [GSK1520489], the “%Inh” value in the assay on MAPKAPK5 was 0%; in the assay on MARK1, 71%; in the assay with MARK2, 87%; in the assay on MARK3 it was 72%; with MARK4 it was 92.3%; with MAST1 it was 5%. Besides, the “%Inh” value in the assay with MEK1 is 94.5%; with MEK2 it was 91.1%; with MEK3, 69%; in the assay with MEK4, 56%; in the assay on MEK5, 99.9%; in the assay with MEK6, 39%. Further, the “%Inh” value in the assay on MELK came out at 94.6%; in the assay with MERTK, 100%; in the assay on MET it was 97.3%; in the assay on MINK, 58%; in the assay on MKK7 it was 0%; with MKNK1 it was 0%. The “%Inh” value was determined as 50% with MKNK2 and 41% in the assay on MLCK.

For the compound `Cn1ccc2ncnc(Oc3ccc(NC(=O)Nc4cccc(C(F)(F)F)c4)c(F)c3)c21`, the “%Inh” value in the assay on MAPKAPK5 was found to be 0%; with MARK1 it was 13%; with MARK2 it was 9%; with MARK3, 8%; with MARK4, 0%; in the assay with MAST1, 0%. The “%Inh” value was found to be 0% in the assay with MEK1; 29% in the assay on MEK2; 3% in the assay on MEK3; 0% in the assay on MEK4; 35% with MEK5; 0% with MEK6. For the same compound, the “%Inh” value was 10% in the assay on MELK; 98% in the assay with MERTK; 50% with MET; 0% in the assay on MINK; 0% in the assay with MKK7; 18% in the assay on MKNK1. Further, the “%Inh” value in the assay with MKNK2 was 89%; with MLCK, 0%.

For the compound `COc1ccc(Nc2nccc(N3CCC(NC(=O)c4cccc(C#N)c4)C3)n2)cc1` (centres unmarked) [GSK1379730], the “%Inh” value in the assay with MAPKAPK5 came out at 0%; in the assay with MARK1, 1%; with MARK2 it was 0%; in the assay with MARK3, 0%; in the assay on MARK4 it was 9%; with MAST1 it was 0%. Besides, the “%Inh” value is reported as 0% in the assay on MEK1; 0% in the assay with MEK2; 0% in the assay with MEK3; 8% with MEK4; 8% with MEK5; 0% in the assay on MEK6. Also, the “%Inh” value was 0% in the assay on MELK; 24% in the assay with MERTK; 9% in the assay on MET; 0% in the assay with MINK; 17% in the assay with MKK7; 0% in the assay with MKNK1. Besides, the “%Inh” value was 5% with MKNK2 and 3% in the assay on MLCK.

For the compound `OCCn1cc(-c2cnc3nnn(Cc4ccc5ncccc5c4)c3n2)cn1`, the “%Inh” value in the assay on MAPKAPK5, with MARK1, in the assay with MARK2, in the assay on MARK3, in the assay with MARK4 and in the assay on MAST1 was 0% in each case. In addition, the “%Inh” value in the assay on MEK1, in the assay on MEK2, with MEK3, in the assay on MEK4, in the assay with MEK5 and with MEK6 was 0% each time. The “%Inh” value in the assay with MELK came out at 32%; in the assay with MERTK, 0%; with MET, 79%; with MINK it was 0%; in the assay on MKK7, 0%; in the assay on MKNK1, 0%. In addition, the “%Inh” value with MKNK2 was determined as 0%; in the assay on MLCK, 13%.

As for `C[C@@H]1CCN(C(=O)N2CCCC2)C[C@@H]1N(C)c1ncnc2[nH]ccc12`, the “%Inh” value with MAPKAPK5 was 8%; in the assay with MARK1, 0%; in the assay on MARK2 it was 50%; with MARK3, 46%; in the assay with MARK4, 5%; in the assay with MAST1, 0%. The “%Inh” value in the assay on MEK1 was determined as 18%; in the assay on MEK2, 0%; with MEK3, 29%; in the assay on MEK4, 13%; with MEK5 it was 38%; in the assay with MEK6, 20%. The “%Inh” value in the assay with MELK is on record as 13%; in the assay with MERTK, 0%; in the assay on MET, 0%; with MINK it was 30%; with MKK7 it was 0%; with MKNK1, 0%. Also, the entries for the “%Inh” value in the assay on MKNK2 and in the assay on MLCK were 58% and 0%, respectively.
